hcDAF-12 act: activators of H. contortus DAF-12 nuclear receptor; activation, % at 6.8 µM; 370,000 compounds, 1.4% hits; HEK293 hcDAF-12 lit1-tk-luc reporter, luminescence; 0% DMSO, 100% Δ7-dafachronic acid;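 active = activation above the mean of all tested compounds plus 3 SD, cut at about 5.5% in these data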
hgDAF12 agonist: activates the H. glycines DAF-12 receptor ligand-binding domain | HEK293 GAL4-hgDAF12 UAS-luciferase reporter, agonist luminescence; normalized to butyrate control | activation, % at 6.8 µM | 370,000 compounds, 1.8% hits | AID 687014;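 active = activation above a cutoff set at the mean of all screened compounds plus 3 SD, cut at about 10% in these data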
SMARCA2 act: increases SMARCA2 function in MMTV reporter cells; AID 652017; MG213 cells, MMTV-luciferase reporter, dexamethasone, overnight; 370,000 compounds, 1% hits; activation, % at 9.1 µM; in the data active = activation above about 7.8%
ssDAF-12 act: S. stercoralis DAF-12 activation, primary screen; HEK293 ssDAF-12/GRIP1 lit1-tk-luc reporter, luminescence; % of 3 µM dafachronic acid response; activation, % at 6.8 µM; 370,000 compounds, 1% hits; AID 652126;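 active = activation above the mean over all tested compounds plus 3 SD, cut at about 0.9% in these data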
DAX1 inh-1: inhibitors of human orphan nuclear receptor DAX1 (NR0B1) | AID 504766 | HEK293 Gal4-DAX1 luciferase reporter, luminescence | inhibition, % at 6.75 µM | P51843 | 340,000 compounds, 0.99% hits;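 active = inhibition above the mean over all tested compounds plus 3 SD, cut at about 4.2% in these data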;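 also: inhibition shows as a rise in luminescence from relieved DAX1 repression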
Target sequence (P51843 207-470 limits assumed): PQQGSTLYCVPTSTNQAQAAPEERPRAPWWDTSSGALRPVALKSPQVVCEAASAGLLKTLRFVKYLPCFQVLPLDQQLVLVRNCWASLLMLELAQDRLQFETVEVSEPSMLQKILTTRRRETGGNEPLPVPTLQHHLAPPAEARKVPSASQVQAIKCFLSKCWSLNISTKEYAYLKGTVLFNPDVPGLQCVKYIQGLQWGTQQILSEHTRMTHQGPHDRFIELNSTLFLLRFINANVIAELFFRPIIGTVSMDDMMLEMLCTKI
DAX1 inh-2: blocks DAX1 repression of SF-1 activated StAR promoter; HEK293T StAR-luciferase reporter, SF-1/DAX-1 repression relief; inhibition, % at 6.8 µM; 370,000 compounds, 1.1% hits; AID 652010;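 active = inhibition above the mean over all tested compounds plus 3 SD, cut at about 3.6% in these data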;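 also: higher inhibition means more luminescence from relief of DAX-1 repression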
Of the large screens only hits and unclear results are named; the others gave an inactive call. Compounds with a hit are over-represented: about 4.8% of the library has one in this group of screens.

Cc1ccc(-c2nc(C3CCCN(S(=O)(=O)c4cccs4)C3)no2)cc1 (stereo not drawn)	none (no result: DAX1 inh-1)
CCCOC(=O)Nc1cc(OC)ccc1[N+](=O)[O-]	DAX1 inh-1 4.7
N=c1n(CCN2CCCCC2)c2ccccc2n1CC(O)c1ccco1 (stereo not drawn)	DAX1 inh-1 5.1
COc1ccc(C2Nc3ccccc3C(=O)N2c2ccc(C)cc2)cc1Cn1nc(C)c([N+](=O)[O-])c1C (stereo not drawn)	none
COc1ccccc1C(=O)NNC(=S)NC(=O)c1sc2ccccc2c1Cl	hcDAF-12 act 6.1
Cc1ccc(N/N=C(\C#N)C(=N)N2CCOCC2)cc1	hgDAF12 agonist 13, DAX1 inh-1 5.2
CCOc1ccc(-c2noc(COC)n2)cc1OC	ssDAF-12 act 4.0
O=C(NCCCN1CCOCC1)c1ccc2nc(Cc3ccccc3F)oc2c1	DAX1 inh-2 4.2
COc1ccc(S(=O)(=O)Nc2cc(Cl)ccc2OC)cc1	ssDAF-12 act 2.7
O=C(c1c(O)c2ccccc2oc1=O)C1CCC1	none
Nc1nc(=O)n(C2CC(O)C(CO)O2)cc1Cl (stereo not drawn)	ssDAF-12 act 3.1 (no result: DAX1 inh-1)
O=C(OC12CCCN(C1)/C(=C/c1ccc(Cl)cc1)C2)c1ccccc1 (stereo not drawn)	none (no result: DAX1 inh-1)
C/C(=N\NC(=O)c1c(Br)c(C)nn1C)c1ccc(NC(=O)c2ccoc2C)cc1	hgDAF12 agonist 12
CN(C)c1ccc(C(=O)N/N=C/c2ccccn2)cc1	hgDAF12 agonist 11.8, DAX1 inh-2 3.6
COc1cccc(-c2sc3ccc(OC)cc3c2-c2ccc(OCCN3CCOCC3)cc2)c1	none
COC(=O)C1Cc2c([nH]c3ccccc23)CN1 (stereo not drawn)	none
COC(=O)[C@]12C[C@H](CC(=O)NCc3ccc(OC)c(OC)c3)C(=O)N(Cc3ccc(Cl)cc3Cl)C1=C[C@H](C(C)(C)C)O[C@@H]2C	none (no result: DAX1 inh-1)
Cc1ccc(NC(=O)OCCCN2C(=O)CCC23CCC(C)CC3)cc1 (stereo not drawn)	none (no result: DAX1 inh-1)
COc1ccc2cc3c(N)nn(C(=O)c4ccc(F)cc4)c3nc2c1	hgDAF12 agonist 12
Cc1ccc(-c2nn3c(C)nnc3s2)cc1NC(=O)c1cccs1	none
Cc1ccccc1NC(=O)Cc1c[nH]c2ccccc12	ssDAF-12 act 1.0
COc1ccccc1NC(=O)COC(=O)C1CCN(/C=C/C(=O)C(F)(F)F)CC1	none
CN(CC(=O)NCCc1ccc(F)cc1)Cc1cccs1	SMARCA2 act 7.8
Cc1ccc(C(=O)N(C)[C@H]2C[C@H]3c4[nH]c5c(-c6ccc7c(c6)OCO7)cccc5c4CCN3C[C@H]2[C@H](C)O)cc1	none (no result: DAX1 inh-1)
C[C@@H]1CN([C@@H](C)CO)C(=O)CCCn2cc(nn2)CO[C@H]1CN(C)C(=O)Nc1ccnc(N2CCOCC2)c1	none (no result: DAX1 inh-1)
Cc1ccc(OCCCN2CCOCC2)c([N+](=O)[O-])c1	hgDAF12 agonist 13
CC(C)(C)c1ccc(C(=O)Nc2ccc(F)cc2)s1	hcDAF-12 act 6.3
C[C@H]1[C@H](NC(=O)c2cccc(Cl)c2)CC[C@@]23CCCN2C(=O)CCC[C@@H]13	none (no result: SMARCA2 act, DAX1 inh-1, DAX1 inh-2)
CCCOc1ccc(-c2cc(C(C)=O)c3n(c2=O)CCC3)cc1	none (no result: DAX1 inh-1)
Clc1ccc(-n2ncc3c(NCc4ccco4)ncnc32)cc1	hgDAF12 agonist 13
CCN1CCN(Cc2ccc(NC(=O)Nc3ccccc3OC)cc2)CC1	hgDAF12 agonist 12
O=P(OC1CCCCC1)(OC1CCCCC1)C(O)c1cccnc1 (stereo not drawn)	hcDAF-12 act 5.9
Cc1cc(C)cc(NC(=O)COC(=O)c2n[nH]c3ccccc23)c1	hgDAF12 agonist 12
COc1cccc(Cn2nnc(C(=O)Nc3cc(Cl)ccc3OC)c2N)c1	none
COc1ccccc1C(=O)N1CCN(C(=O)[C@H]2O[C@@H](n3cnc(C(N)=O)n3)[C@H](O)[C@@H]2O)CC1	none (no result: DAX1 inh-1)
COc1ccc(N=Cc2nc(-c3ccccc3)oc2OC(C)=O)cc1	none
Cc1ccc(C2CCC3(CCC(=O)N3CCOC(=O)Nc3ccc(F)cc3)CC2)cc1 (stereo not drawn)	none (no result: DAX1 inh-1)
CCOC(=O)N1CCC(NC(=O)c2ccc(Cl)cc2)CC1	none
CS(=O)(=O)c1ccc(OCCCN2CCC(C(O)(c3ccccc3)c3ccccc3)CC2)cc1	none (no result: DAX1 inh-1)
COc1ccc(C(=O)Nc2cccc(-c3ccc(N4CCOCC4)nn3)c2)cc1OC	none
CCCCCCCCN1C(=O)[C@@H](CC(=O)NCCCN2CCCC2=O)C[C@@]2(C(=O)OC)C1=C[C@H](C(C)(C)C)O[C@@H]2C	none (no result: DAX1 inh-1)
CCOC(=O)/C(N=Nc1ccc2c(c1)OCO2)=C(\C)O	DAX1 inh-1 6.3
O=C(COC(=O)c1ccc2ccccc2n1)c1ccccc1	ssDAF-12 act 1.3
O=C1C2C3C=CC(C4CC34)C2C(=O)N1/N=C/c1ccc(-c2ccc([N+](=O)[O-])cc2)o1 (stereo not drawn)	none
Clc1cccc(Cl)c1/C=N\Nc1nccs1	none
CCn1c(C(C)NC(C)=O)nc2ccccc21 (stereo not drawn)	hgDAF12 agonist 12.2
Cc1cccc2sc(N(CCCN(C)C)C(=O)COc3ccc(Cl)cc3)nc12	DAX1 inh-1 4.3
Cc1cc[n+](CC(=O)Nc2nc3ccccc3s2)cc1	ssDAF-12 act 1.9
CCC(=O)Nc1ccc(CCC(=O)N2CCCC2)cc1	DAX1 inh-1 5.5
Cc1ccc(C(=O)/C=C/Nc2ccccn2)cc1	none
CSc1nc2ccc(NC(=O)c3ccc(F)c(F)c3)cc2s1	none
COc1ccc(-n2c(SCC(N)=O)nnc2-c2ccco2)cc1	DAX1 inh-1 4.5
CCCCCC(=O)OCc1ccc(C2=CC(=O)CC(C)(C)C2=O)cc1	DAX1 inh-2 4.2
COc1cccc(N2CCN(CC(=O)NCc3ccccc3C)CC2)c1	none (no result: DAX1 inh-1)
COc1ccc(NC(=O)C(NC(=O)Cc2cccs2)c2ccccc2)cc1 (stereo not drawn)	none
CCOc1ccc(-n2c(COc3ccccc3)nnc2SCC(=O)Nc2ccc(OCc3ccccc3)cc2)cc1	none (no result: DAX1 inh-1)
CC(=O)N1c2ccccc2Oc2cc3ccccc3cc21	hcDAF-12 act 5.7
COC(=O)C1=C(C)N(Cc2ccccc2)C(=S)NC1c1ccc(Br)cc1 (stereo not drawn)	none (no result: DAX1 inh-1)
Cc1c(C(=O)N2CCCC2)oc2ccc(Br)cc12	none
Cc1ccc(/C=N/Nc2ccccn2)s1	hgDAF12 agonist 11
CC1=C(C(=O)OCC2CCCO2)C(c2coc3ccccc3c2=O)C2=C(CCCC2=O)N1 (stereo not drawn)	DAX1 inh-1 4.2
O=C(Nc1ccon1)c1sc2cc(F)ccc2c1Cl	none
Cc1cc(NC(=O)c2cc(-c3ccc(O)cc3)on2)no1	hgDAF12 agonist 11
CCCC(=O)N1CCC(NS(=O)(=O)c2ccc3c(c2)CCN3C(C)=O)CC1	none (no result: DAX1 inh-1)
Cc1cccc(OCC(=O)Nc2nonc2NC(=O)COc2cccc(C)c2)c1	none
CCOC(=O)CC[C@H]1CC[C@]2(CCCN(S(=O)(=O)C3CCCCC3)C2)O1	none (no result: DAX1 inh-1)
COC(=O)c1cc2c(c3c4cc(OC)ccc4n(S(=O)(=O)c4ccc(F)cc4)c13)C(=O)N(C)C2	none (no result: DAX1 inh-1)
CCOc1ccc(/C=C/C(=O)CCC(=O)O)cc1	DAX1 inh-1 5.8
Cc1cccc(NC(=S)NNC(=O)c2ccco2)c1	none

High-throughput results (PubChem)
